RE007 growth inh: less growth of the S. pombe RE007 Vpr strain | actives 0.21% (n = 360,000) | S. pombe RE007 Vpr strain, BacTiter-Glo ATP luminescence, 24 h | Potency, µM (top dose mostly 92.2 µM), hits mostly inhibitors; active = well fitted falling curve with a large enough effect; inconclusive = small, poorly fitted or top-dose-only effect; inactive = no such curve, though single readings can be large or run the other way; note: nearly all actives have a fitted effect of over 50% in size
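Fission yeast RE007 carrying one integrated HIV-1 vpr copy, seeded at OD 0.01 in PMG+AL medium with 23 nL pinned compound. Grown 24 h at 30 degrees; viability read by BacTiter-Glo luminescence after 5 min.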
LmPK inhibitor: LmPK (Leishmania mexicana) enzyme inhibition | Q27686 | purified LmPK, Kinase-Glo ATP luminescence, 1 h | Potency, µM (top dose mostly 57.5 µM), hits mostly inhibitors | actives 0.37% (n = 290,000)
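Kinase-Glo luminescence read after 1 h RT reaction of 0.1 nM LmPK with 0.5 mM PEP and 0.1 mM ADP. Activity scaled between uninhibited and enzyme-free controls.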
AmpC detergent: AmpC beta-lactamase inhibition with detergent present; P00811; AmpC hydrolysis of nitrocefin, absorbance 480 nm, 0.01% Triton; Potency, µM (doses to about 114 µM), most hits filed as inhibitors; actives 0.041% (n = 370,000); AID 485294; note: nearly all actives have a fitted effect of over 25% in size
Target sequence (P00811 whole entry, looked up): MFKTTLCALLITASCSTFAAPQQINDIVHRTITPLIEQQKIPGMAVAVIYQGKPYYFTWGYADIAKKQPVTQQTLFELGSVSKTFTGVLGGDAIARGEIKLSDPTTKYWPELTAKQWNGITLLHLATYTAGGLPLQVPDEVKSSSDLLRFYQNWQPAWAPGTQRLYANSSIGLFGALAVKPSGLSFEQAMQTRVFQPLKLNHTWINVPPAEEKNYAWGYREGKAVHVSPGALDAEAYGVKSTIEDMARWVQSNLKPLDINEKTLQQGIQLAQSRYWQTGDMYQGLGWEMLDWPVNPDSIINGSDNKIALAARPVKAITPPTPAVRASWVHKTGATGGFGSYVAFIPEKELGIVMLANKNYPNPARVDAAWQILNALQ
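20 mM phosphate pH 7.0 + 0.01% (detergent screen) or 0.0001% Triton X-100; 5.3 nM AmpC reagent; cpd preinc 15 min RT; nitrocefin (800 uM stock) to start; A480 q20 s × 4 min; Activity was normalised to no-enzyme and no-compound control wells.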
AmpC no deterg: AmpC beta-lactamase inhibition without detergent | AmpC nitrocefin hydrolysis, absorbance 480 nm, 0.0001% Triton | Potency, µM (highest dose often 57.1 µM), actives largely listed as inhibitors | actives 0.52% (n = 330,000); note: nearly all actives have a fitted effect of over 20% in size
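20 mM phosphate pH 7.0 + 0.01% (detergent screen) or 0.0001% Triton X-100; 5.3 nM AmpC reagent; cpd preinc 15 min RT; nitrocefin (800 uM stock) to start; A480 q20 s × 4 min; Activity was normalised to no-enzyme and no-compound control wells.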
Giardia FBPA inh: blocks Giardia fructose-bisphosphate aldolase activity; A8B2U2; purified Giardia FBPA; Potency, µM (titrated, usually from 59.6 µM), actives largely listed as inhibitors; actives 0.71% (n = 290,000); AID 2451; note: nearly all actives have a fitted effect of over 55% in size
Target sequence (A8B2U2 whole entry, looked up): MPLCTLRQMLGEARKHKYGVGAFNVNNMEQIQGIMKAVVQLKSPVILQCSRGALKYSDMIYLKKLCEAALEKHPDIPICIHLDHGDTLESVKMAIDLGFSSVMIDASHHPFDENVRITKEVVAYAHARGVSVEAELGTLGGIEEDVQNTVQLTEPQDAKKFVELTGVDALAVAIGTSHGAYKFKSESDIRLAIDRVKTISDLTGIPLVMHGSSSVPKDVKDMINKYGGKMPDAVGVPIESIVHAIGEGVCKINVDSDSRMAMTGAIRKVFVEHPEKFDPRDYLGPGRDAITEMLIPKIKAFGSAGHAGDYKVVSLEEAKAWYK
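40 nM FBPA preincubated 10 min at RT with compound (up to 57.5 uM final), then substrate plus GAPDH/TPI/NAD/arsenate coupling and diaphorase/resazurin added. Fluorescence read after 20 min at RT, 525/598 nm.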
TbPYK inhibitor: T. brucei pyruvate kinase inhibition; AID 624173; Potency, µM (doses to about 76.8 µM), hits mostly inhibitors; actives 0.12% (n = 410,000); TbPYK enzyme, Kinase-Glo Plus ATP luminescence, 45 min; note: nearly all actives have a fitted effect of over 50% in size
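Readout: single end-point luminescence (Kinase-Glo Plus, 10 min). Reaction conditions were TbPYK/substrate plus 130 uM ADP, 45 min at RT, pH 7.2 TEA buffer. No-enzyme wells served as controls, and data were normalized before concentration-response fitting.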
Hits are given with their value; . = inactive; ? = inconclusive; / = no result shown; [ ] = remark or other dose. Compounds with a hit are over-represented: about 1.4% of the library has one in this group of screens. Unless noted, calls come from the whole dose curve; as a rule, active = well fitted curve in the direction sought with a large enough effect; inconclusive = small, poorly fitted or top-dose-only effect, or another doubt; inactive = no such curve, though single readings can be large; an effect the other way counts as inactive or inconclusive.

SMILES	RE007 growth inh	LmPK inhibitor	AmpC detergent	AmpC no deterg	Giardia FBPA inh	TbPYK inhibitor
CCOC(=O)c1ccc(N2C(=O)c3n[nH]c(-c4ccco4)c3C2c2cccc(O)c2)cc1 (stereo not drawn)	/	/	.	/	/	.
CN(C)c1ccc(/C=N/NC2=NS(=O)(=O)c3ccccc32)cc1	.	.	.	.	?	.
Cn1cc(Cl)c(-c2n[nH]c(=S)n2C2CCCCC2)n1	.	20µM	?	.	.	7.1µM
COc1ccc(NS(=O)(=O)c2ccc3nc(COc4cccc5ccccc45)[nH]c3c2)cc1	.	.	.	4µM	.	.
CC(=O)C(Cl)C(=O)Nc1ccccc1 (stereo not drawn)	.	.	.	.	.	?
Cc1ccc(C(=O)CSc2nc(-c3ccccc3)ccc2C#N)cc1	.	.	.	.	.	.
COc1ccc(-c2nnc(NC(=O)c3ccc(F)cc3)o2)cc1	.	.	?	22µM	?	.
Cc1cccc(/C=N/NC(=O)c2cc3c(s2)-c2ccccc2CC3)c1	.	.	.	.	.	.
S=c1[nH]nc(CSCc2ccccc2Cl)n1C1CCCCC1	.	?	.	.	.	?
CC(C)OC(=O)CC1C(=O)NCCN1C(=S)NC(=O)CCc1ccccc1 (stereo not drawn)	.	.	.	.	.	.
Cc1cccn2cc(-c3ccc(F)cc3)nc12	?	15.8µM	?	.	.	.
O=C(O)c1cc(N=Nc2ccc(-c3ccc(N=Nc4ccc(O)c(C(=O)O)c4)cc3)cc2)ccc1O	/	/	/	/	.	/
O=C1NN(c2ccc(Cl)cc2)C(=O)/C1=C\c1ccc(-c2cccc(C(=O)O)c2)o1	.	.	.	.	.	.
COc1ccc(-c2n[nH]c(=S)n2-c2ccc(C)cc2C)cc1	.	.	?	.	.	17.8µM
COc1c(C)cccc1C(=O)Nc1ccc(Cl)c(-c2nc3cc(C)ccc3o2)c1	/	/	.	/	/	.
CC(C)(C)NC(=O)NC(=O)CN1CCN(c2ccccc2)CC1	.	.	.	.	.	.
CCc1ccc(-n2c(=O)c3sc4ccccc4c3n(CC(=O)N3CCCC3)c2=O)cc1	/	/	.	/	/	.
CCc1cc(-c2n[nH]c(=S)n2CC)cs1	.	.	.	.	.	10µM
CCc1cc(-c2n[nH]c(=S)n2-c2ccccc2C)cs1	.	28µM	.	.	.	?
O=S(=O)(c1ccc(Cl)cc1)N1CCN(C2CCN(Cc3ccccc3)CC2)CC1	.	.	?	.	.	.
CCc1ccc(S(=O)(=O)c2nnn(-c3cccc(C)c3)c2N)cc1	/	/	.	/	/	.
O=C(/C=C/c1ccco1)Nc1cccnc1Cl	.	16µM	.	.	.	?
O=[N+]([O-])c1cccc(/C=N/NC2=NS(=O)(=O)c3ccccc32)c1	.	.	.	.	.	.
COc1ccc(C2CC(c3ccccc3)=NN2C(=S)Nc2ccccc2)cc1 (stereo not drawn)	.	.	.	.	.	.
CCOc1ccccc1NC(=O)CSc1ccc(-c2ccco2)nn1	.	.	.	32µM	/	.
SMILES	RE007 growth inh	LmPK inhibitor	AmpC detergent	AmpC no deterg	Giardia FBPA inh	TbPYK inhibitor
COc1ccc(NC(=O)CN(C)C(=O)c2cc(-c3ccco3)nc3ccccc23)cc1	.	/	.	.	/	.
COc1ccc(CCNC(=O)c2ccc3c(c2)N(Cc2c(F)cccc2Cl)C(=O)CS3)cc1OC	/	/	.	/	/	.[15.4 µM]
O=S1(=O)c2ccccc2N(Cc2ccccc2Cl)c2ccccc21	/	/	.	/	/	.
Cc1ccc(C(=O)n2c(=S)nc3ccccn32)cc1	/	14µM	.	.	.	/
CC(=O)N1CCc2cc([N+](=O)[O-])ccc21	.	/	/	/	/	.
CC(C)c1ccc(N2C(=O)CC(Sc3ncn[nH]3)C2=O)cc1 (stereo not drawn)	56µM	.	.	.	?	.
CCCc1cc(-c2n[nH]c(=S)n2CC)cs1	.	?	.	.	.	8.9µM
CCN(C(=S)Nc1cc(S(=O)(=O)N2CCOCC2)ccc1Cl)c1cccc2ccccc12	.	.	.	.	7.1µM	.
COc1ccc(C2=NN(C(=S)Nc3ccccc3)C(c3ccccc3)C2)cc1 (stereo not drawn)	.	.	.	25µM	.	.
O=C(Nc1ccccc1)c1cc2ccccc2c(=O)s1	.	.	89.1µM	.	.	.
Cc1ccc(-n2c(-c3ccc(Cl)cc3)n[nH]c2=S)c(C)c1	.	20µM	?	.	.	5.01µM
O=C(CSc1ccc(-c2ccco2)nn1)c1ccc(F)cc1	.	.	?	.	.	20µM
O=C(CSc1n[nH]c(-c2ccncc2)n1)c1ccccc1	.	.	.	0.398µM	.	.
CC(C)Oc1ccc(Cn2c(-c3ccco3)n[nH]c2=S)cc1	.	14µM	.	.	.	2.5µM
N#CC1CC(c2ccccc2)Nc2cc(Cl)ccc2N1 (stereo not drawn)	/	.	?	11µM	.	.
CCOc1ccc(/C=C/c2nc(C#N)c(NCCc3ccccc3)o2)cc1	/	/	.	/	/	.
S=c1[nH]nc(-c2ccco2)n1-c1cccc2ccccc12	.	7.9µM	?	.	.	2.8µM
Cc1ccc(C2=NOC(=O)/C2=C\C=C\c2ccccc2)cc1	.	.	.	31.6µM	.	.
O=C(Cn1ccc2cc(S(=O)(=O)N3CCCCCC3)ccc21)NCc1cccc(Cl)c1	/	/	.	/	/	.
O=C(CSc1nc2c([nH]c3ccccc32)c(=O)n1-c1ccccc1)Nc1ccccc1C(F)(F)F	/	/	.	/	/	.
O=C1NN(c2ccccc2)C(=O)/C1=C\c1ccc(-c2cc([N+](=O)[O-])ccc2O)o1	.	17.8µM	.	.	.	?
CN(CC(=O)Nc1cccc(F)c1)C(=O)c1cc(-c2ccco2)nc2ccccc12	.	/	.	17.8µM	/	.
Cc1ccccc1-n1c(C)n[nH]c1=S	.	?	?	.	.	?
CCCCCCCCn1cnc2c(N)c(C)c(C)cc21	?	.	?	.	.	.
Cc1ccc(C)c(NC(=O)Cn2c(=O)n(Cc3ccco3)c(=O)c3oc4ccccc4c32)c1	/	/	.	/	/	.
COc1ccccc1-n1c(-c2ccccc2)c[nH]c1=S	.	11.2µM	.	.	?	?
Cc1coc2c(C)c3oc(=O)c(CCC(=O)N4CCCCC4)c(C)c3cc12	/	/	.	/	/	.
CCc1nn2c(=O)cc(COC(=O)c3ccccc3NC(=O)c3cccs3)nc2s1	/	/	.	/	/	.

Source: PubChem (National Center for Advancing Translational Sciences (NCATS))
